# Measured values: PubChem BioAssay (Tox21)
# A number with no mark means an inactive call. Inconclusive results are not listed. Activity calls are given as the source filed them. Calls come from the whole dose curve.
# Biological target: Estrogen receptor (Homo sapiens) (UniProt P03372)
# Experiment: qHTS assay to identify small molecule agonists of the estrogen receptor alpha (ER-alpha) signaling pathway in the presence of an antagonist (AID 1259383); note: top concentration of the series differs between compounds; nearly all actives have a fitted effect of over 15% in size
# Conditions: VM7Luc4E2 cells, ERE-luciferase, +ICI-182,780, 22 h; series mostly up to 42.5 µM; activation: at the top concentration
# Method in brief: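 Luciferase luminescence (ONE-Glo, 30min at room temperature) measured in VM7Luc4E2 cells after 22hr compound exposure at 15 concentrations, with 10.0nM ICI-182,780 final present; cells express endogenous ER-alpha and carry four EREs upstream of luciferase.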
# % is set by controls: 0 for no effect and ±100 for the full control effect.
# Chain of Estrogen receptor (Homo sapiens) (P03372 whole entry, looked up): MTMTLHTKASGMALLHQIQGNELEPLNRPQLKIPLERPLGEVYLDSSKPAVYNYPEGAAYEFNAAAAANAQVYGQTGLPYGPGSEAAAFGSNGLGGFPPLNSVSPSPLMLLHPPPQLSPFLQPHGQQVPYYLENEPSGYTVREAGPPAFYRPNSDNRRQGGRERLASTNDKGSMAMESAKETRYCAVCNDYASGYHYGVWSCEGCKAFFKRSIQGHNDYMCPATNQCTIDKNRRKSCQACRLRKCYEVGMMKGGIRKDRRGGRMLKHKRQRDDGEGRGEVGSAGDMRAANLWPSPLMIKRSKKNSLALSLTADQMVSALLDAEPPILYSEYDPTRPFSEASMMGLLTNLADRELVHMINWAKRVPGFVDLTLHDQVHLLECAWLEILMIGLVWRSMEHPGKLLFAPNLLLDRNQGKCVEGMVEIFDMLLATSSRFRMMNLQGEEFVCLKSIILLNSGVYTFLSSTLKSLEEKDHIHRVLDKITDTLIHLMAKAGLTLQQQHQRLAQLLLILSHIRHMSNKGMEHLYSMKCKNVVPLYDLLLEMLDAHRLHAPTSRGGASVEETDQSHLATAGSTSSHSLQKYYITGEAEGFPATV
SMILES,activation,Potency
CC1=CC[C@H](C(C)C)C=C1,-1.04% [at 92.4 µM],–
Cc1oc2c(NC(=O)c3c(Cl)cccc3Cl)cccc2c1C(C)(C)O,0.0996% [at 92.4 µM],–
CCOC(=O)NCCOc1ccc(Oc2ccccc2)cc1,0.0845% [at 92.4 µM],–
CNCCCN1c2ccccc2CCc2ccccc21,-1.91%,–
C[C@H]1C[C@H]2[C@@H]3CCC4=CC(=O)C=C[C@]4(C)[C@@]3(Cl)[C@@H](O)C[C@]2(C)[C@@]1(O)C(=O)CO,0.294%,–
C=CC(=O)OCCOCCOC(=O)C=C,-9.19% [at 92.4 µM],–
COc1ccc(S(=O)(=O)N2C(=O)[C@@](c3ccccc3OC)(N3C[C@H](O)C[C@H]3C(=O)N(C)C)c3cc(Cl)ccc32)c(OC)c1,-0.131% [at 92.4 µM],–
O=C(Nc1ccc(S(=O)(=O)N2CCOCC2)cc1)c1cc(Cl)ccc1NS(=O)(=O)c1ccc(Cl)s1,-0.998%,–
CCCCC/C=C\C/C=C\CCCCCCCC(=O)NC(C)c1ccccc1 (configuration not stated),0.493%,–
O=C(O)C1(C(=O)Nc2ccc(Cl)cc2Cl)CC1,6.83% [at 92.4 µM],–
C=CC(=O)OCCOCCOCCOCCOC(=O)C=C,–,inactive
CCCCCCOC(=O)NC(=N)c1ccc(NCc2nc3cc(C(=O)N(CCC(=O)OCC)c4ccccn4)ccc3n2C)cc1,0.779%,–
CCN(CC)CCNc1ccc(CNC=O)c2sc3ccc(OC)cc3c(=O)c12,-0.0267% [at 92.4 µM],–
C#Cc1cccc(Nc2ncnc3cc(OCCOC)c(OCCOC)cc23)c1,0.458%,–
C=C1C(=C/C=C2\CCC[C@]3(C)[C@@H]([C@H](C)/C=C/[C@@H](O)C4CC4)CC[C@@H]23)C[C@@H](O)C[C@@H]1O,0.28%,–
CCOc1ccc(N)c([N+](=O)[O-])c1,1.24% [at 92.4 µM],–
Cc1cccc(C)c1OCC(=O)N[C@@H](Cc1ccccc1)[C@@H](O)C[C@H](Cc1ccccc1)NC(=O)[C@H](C(C)C)N1CCCNC1=O,0.938%,–

# System: not listed separately
# Experiment: qHTS assay to identify small molecule agonists or antagonists of the thyroid stimulating hormone receptor (TSHR) signaling pathway - wild type cell line counter screen (AID 1259384)
# Conditions: HEK293 wild type, cAMP HTRF counter-screen; series mostly up to 92.4 µM; cAMP activity change: at the top concentration
# Method in brief: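 Wild-type Hek293 cells, 800/well, 18 h at 37C, then compound with Ro20-1724 for 30 min RT. cAMP by HTRF (cAMP-d2/anti-cAMP cryptate), 1 h RT, fluorescence read. 15 concentrations, triplicates.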
SMILES,cAMP activity change,Potency
Cc1oc2c(NC(=O)c3c(Cl)cccc3Cl)cccc2c1C(C)(C)O,8.63%,–
CCOC(=O)NCCOc1ccc(Oc2ccccc2)cc1,5.18%,–
CNCCCN1c2ccccc2CCc2ccccc21,"2.47% [at 42.5 µM, active compounds read high]",–
C[C@H]1C[C@H]2[C@@H]3CCC4=CC(=O)C=C[C@]4(C)[C@@]3(Cl)[C@@H](O)C[C@]2(C)[C@@]1(O)C(=O)CO,"-3.27% [at 42.5 µM, active compounds read high]",–
C=CC(=O)OCCOCCOC(=O)C=C,-2.36%,–
CN(C)C(=O)NC1(c2ccccc2)CCN(CC[C@@]2(c3ccc(F)c(F)c3)CN(C(=O)c3ccccc3)CCO2)CC1,0.228%,–
CC(=O)[O][Al][O]C(C)=O,2.75%,–
COc1ccc(S(=O)(=O)N2C(=O)[C@@](c3ccccc3OC)(N3C[C@H](O)C[C@H]3C(=O)N(C)C)c3cc(Cl)ccc32)c(OC)c1,3.43%,–
O=C(Nc1ccc(S(=O)(=O)N2CCOCC2)cc1)c1cc(Cl)ccc1NS(=O)(=O)c1ccc(Cl)s1,"6.78% [at 42.5 µM, active compounds read high]",–
CCCCC/C=C\C/C=C\CCCCCCCC(=O)NC(C)c1ccccc1 (configuration not stated),"-5.35% [at 42.5 µM, active compounds read high]",–
O=C(O)c1nc(Cl)c(Cl)c(Cl)c1Cl,2.72%,–
CCN(CC)CCOC(=O)C(Cc1cccc2ccccc12)CC1CCCO1 (configuration not stated),"2.84% [at 42.5 µM, active compounds read high]",–
CCOc1ccc(N=Nc2ccc(/C=C/c3ccc(N=Nc4ccc(OCC)cc4)cc3S(=O)(=O)O)c(S(=O)(=O)O)c2)cc1,7.8%,–
COC(=O)c1ccc(I)cc1S(=O)(=O)NC(=O)Nc1nc(C)nc(OC)n1,-1.83%,–
CN(C)CCN(Cc1ccc(Cl)cc1)c1ccccn1,"1.98% [at 42.5 µM, active compounds read high]",–
O=C(O)C1(C(=O)Nc2ccc(Cl)cc2Cl)CC1,2.93%,–

SMILES,cAMP activity change,Potency
C=CC(=O)OCCOCCOCCOCCOC(=O)C=C,–,inactive
CC(=O)[O][Al],1.15%,–
CCCCCCOC(=O)NC(=N)c1ccc(NCc2nc3cc(C(=O)N(CCC(=O)OCC)c4ccccn4)ccc3n2C)cc1,"-6.12% [at 42.5 µM, active compounds read high]",–
C=C1C(=C/C=C2\CCC[C@]3(C)[C@@H]([C@H](C)/C=C/[C@@H](O)C4CC4)CC[C@@H]23)C[C@@H](O)C[C@@H]1O,"-2.38% [at 42.5 µM, active compounds read high]",–
CC(C)C[C@H]1C(=O)N2CCC[C@H]2[C@]2(O)O[C@](NC(=O)[C@@H]3C=C4c5cccc6[nH]c(Br)c(c56)C[C@H]4N(C)C3)(C(C)C)C(=O)N12,"-2.73% [at 42.5 µM, active compounds read high]",–
O=C(NCCO[N+](=O)[O-])c1cccnc1,"4.76% [at 42.5 µM, active compounds read high]",–
Nc1ccc(S(=O)(=O)Nc2ccccc2)cc1,"-0.199% [at 42.5 µM, active compounds read high]",–
CCCCCCc1ccc(-c2ccc(C#N)cc2)cc1,-9.21%,–
CCOc1ccc(N)c([N+](=O)[O-])c1,-1.1%,–
CC[N+]1(CC)CCC(=C(c2ccccc2)c2ccccc2)C1C (configuration not stated),"1.54% [at 42.5 µM, active compounds read high]",–
Cc1cccc(C)c1OCC(=O)N[C@@H](Cc1ccccc1)[C@@H](O)C[C@H](Cc1ccccc1)NC(=O)[C@H](C(C)C)N1CCCNC1=O,"-3.83% [at 42.5 µM, active compounds read high]",–
O=C(c1ccc(F)cc1)C1CCN(CCn2c(=S)[nH]c3ccccc3c2=O)CC1,"3.69% [at 42.5 µM, active compounds read high]",–
CCC(C)O (configuration not stated),4.87%,–
Cc1ccc(C(C)OC(=O)C2(C)CCC(C(=O)O)C2(C)C)cc1 (configuration not stated),"-4.25% [at 42.5 µM, active compounds read high]",–
CCOC(=O)C(F)(F)F,-0.736%,–

# Biological target: Thyrotropin receptor (Homo sapiens) (UniProt P16473)
# Sequence (P16473 whole entry, looked up): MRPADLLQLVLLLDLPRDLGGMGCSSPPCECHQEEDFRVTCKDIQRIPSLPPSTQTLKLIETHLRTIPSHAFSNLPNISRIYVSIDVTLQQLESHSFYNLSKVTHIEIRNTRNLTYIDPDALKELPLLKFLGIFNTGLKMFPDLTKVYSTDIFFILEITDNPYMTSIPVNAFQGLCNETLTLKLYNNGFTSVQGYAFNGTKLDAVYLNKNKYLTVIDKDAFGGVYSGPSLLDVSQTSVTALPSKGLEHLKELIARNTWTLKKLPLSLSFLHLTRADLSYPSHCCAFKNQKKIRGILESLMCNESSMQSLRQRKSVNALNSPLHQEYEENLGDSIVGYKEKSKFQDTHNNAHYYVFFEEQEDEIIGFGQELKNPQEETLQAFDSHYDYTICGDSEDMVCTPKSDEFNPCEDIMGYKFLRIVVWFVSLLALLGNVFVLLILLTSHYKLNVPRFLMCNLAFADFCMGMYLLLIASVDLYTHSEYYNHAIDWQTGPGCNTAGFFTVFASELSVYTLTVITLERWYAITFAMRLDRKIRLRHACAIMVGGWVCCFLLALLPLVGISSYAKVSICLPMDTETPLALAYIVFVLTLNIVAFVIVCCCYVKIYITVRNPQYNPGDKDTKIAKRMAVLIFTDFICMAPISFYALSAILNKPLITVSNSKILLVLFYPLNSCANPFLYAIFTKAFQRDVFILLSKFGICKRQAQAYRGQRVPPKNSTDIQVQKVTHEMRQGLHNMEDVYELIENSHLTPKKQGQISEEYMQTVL
# Experiment: qHTS assay to identify small molecule antagonists of the thyroid stimulating hormone receptor (TSHR) signaling pathway (AID 1259385); note: nearly all actives have a fitted effect of over 20% in size; note: potency is the fitted concentration of half-maximal effect
# Conditions: TSHR-HEK293 cAMP HTRF, TSH-stimulated antagonist mode; series mostly up to 92.4 µM; activity change, negative = inhibition: at the top concentration
# Method in brief: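 TSHR-HEK293 cells (800/well) plated 18 h, then compounds with Ro20-1724 and TSH at 1.5 ng/mL final, 30 min at room temperature. cAMP quantified by HTRF (cAMP-d2/anti-cAMP-cryptate, 1 h); 15 concentrations in triplicate.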
SMILES,"activity change, negative = inhibition",Potency
CCOC(=O)NCCOc1ccc(Oc2ccccc2)cc1,0.651%,–
CNCCCN1c2ccccc2CCc2ccccc21,–,29.8 µM (active)
C=CC(=O)OCCOCCOC(=O)C=C,9.66%,–
CN(C)C(=O)NC1(c2ccccc2)CCN(CC[C@@]2(c3ccc(F)c(F)c3)CN(C(=O)c3ccccc3)CCO2)CC1,-2.69%,–
COc1ccc(S(=O)(=O)N2C(=O)[C@@](c3ccccc3OC)(N3C[C@H](O)C[C@H]3C(=O)N(C)C)c3cc(Cl)ccc32)c(OC)c1,-6.54%,–
O=C(O)c1nc(Cl)c(Cl)c(Cl)c1Cl,1.14%,–
COC(=O)c1ccc(I)cc1S(=O)(=O)NC(=O)Nc1nc(C)nc(OC)n1,-1.42%,–
CN(C)CCN(Cc1ccc(Cl)cc1)c1ccccn1,-0.422% [at 42.5 µM],–
O=C(O)C1(C(=O)Nc2ccc(Cl)cc2Cl)CC1,-0.0183%,–
C=CC(=O)OCCOCCOCCOCCOC(=O)C=C,–,inactive
CCCCCCOC(=O)NC(=N)c1ccc(NCc2nc3cc(C(=O)N(CCC(=O)OCC)c4ccccn4)ccc3n2C)cc1,–,29.8 µM (active)
C#Cc1cccc(Nc2ncnc3cc(OCCOC)c(OCCOC)cc23)c1,-7.32% [at 42.5 µM],–
C=C1C(=C/C=C2\CCC[C@]3(C)[C@@H]([C@H](C)/C=C/[C@@H](O)C4CC4)CC[C@@H]23)C[C@@H](O)C[C@@H]1O,5.4% [at 42.5 µM],–
CC(C)C[C@H]1C(=O)N2CCC[C@H]2[C@]2(O)O[C@](NC(=O)[C@@H]3C=C4c5cccc6[nH]c(Br)c(c56)C[C@H]4N(C)C3)(C(C)C)C(=O)N12,3.19% [at 42.5 µM],–
CCOc1ccc(N)c([N+](=O)[O-])c1,-1.34%,–
CC[N+]1(CC)CCC(=C(c2ccccc2)c2ccccc2)C1C (configuration not stated),2.63% [at 42.5 µM],–
Cc1cccc(C)c1OCC(=O)N[C@@H](Cc1ccccc1)[C@@H](O)C[C@H](Cc1ccccc1)NC(=O)[C@H](C(C)C)N1CCCNC1=O,0.878% [at 42.5 µM],–
O=C(c1ccc(F)cc1)C1CCN(CCn2c(=S)[nH]c3ccccc3c2=O)CC1,-0.534% [at 42.5 µM],–
Cc1ccc(C(C)OC(=O)C2(C)CCC(C(=O)O)C2(C)C)cc1 (configuration not stated),-0.804% [at 42.5 µM],–
